Consider 57 compounds from PubChem BioAssay AID1347416 (National Center for Advancing Translational Sciences (NCATS), 2020).

SMILES strings stand for the structures. In all, about 4,100 compounds went through this assay and about 1,600 (39%) were called active. Another 25% or so got no clear call; they are omitted. Calls follow the shape of the dose curve; as a rule, active = well fitted inhibition curve with a large enough effect; inconclusive = small, poorly fitted or top-dose-only effect; inactive = no such curve, though single readings can be large or run the other way. The list shows a part of the results. Entries that show only a call come without a potency.
Potency is read from the fitted curve at half-maximal effect.

A short description of the assay: qHTS Validation assay for Inhibitors of Plasmodium falciparum Dd2 growth in vitro. Also: nearly all actives have a fitted effect of over 70% in size. The conditions noted are these: P. falciparum Dd2 in RBCs, SYBR Green growth, 72 h; series mostly up to 28.7 µM. The method, boiled down: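 P. falciparum Dd2-infected red blood cells (2.5% hematocrit, 0.3% parasitemia) grown 72 h at 37 °C under 5% O2 with compounds in a titration, 29 uM to 0.5 nM final. Growth read as SYBR Green-1 fluorescence after ~16 h lysis; artesunate 300 nM as positive control.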
Background: qHTS replaces the single test concentration by a dilution series.
As for `Cc1ccc(C)c(CN2C(=O)c3ccccc3S(=O)(=O)c3ccc(C(=O)NCCc4ccc(Cl)cc4)cc32)c1`, the Potency was 7.5 µM (active). `CN(Cc1cccn1C)S(C)(=O)=O`: the Potency result is “inactive”. Next, `COc1cccc(C2C3=C(N=c4s/c(=C\c5ccccc5O)c(=O)n42)c2ccccc2CC3)c1OC` (configuration not stated): 2.99 µM (active); `COc1cc(Cc2cnc(N)nc2N)cc(OC)c1OC`: “inactive”; `C=C(C)COc1ccc(-c2ncnc(C(F)(F)F)c2-c2ccc(OC)cc2)c(O)c1`: 2.99 µM (active).

Take `COc1ccccc1C(=O)N[C@H]1[C@H](O)[C@H](O)C[C@@H]1c1cccnc1`: the Potency result was “inactive”. Take `COc1ccc(-n2nc(C)c([C@@H]3C=C[C@@H](NCc4cccc(Cl)c4)C3)c2C)cc1`: the Potency was 1.37 µM (active). Next, `CCC(=O)N1CCc2cc(S(=O)(=O)NCCC(=O)Nc3ccc(OC)c(Cl)c3)ccc21`: “inactive”; `CCc1cccc(-n2c(=O)c3cccnc3n2CC(=O)NCc2ccc(C)cc2)c1`: 1.68 µM (active); `Cc1ccc(-c2cn3c(n2)N(C(=O)c2sc(C)nc2C)CCC3)cc1`: “inactive”. Next, `CC(C)c1cccc(NC(=O)C2CCN(C(=O)c3ncn4c3COC(c3ccccc3)C4)CC2)c1` (configuration not stated): “inactive”; `Cc1ccc(C)c(-n2c(-c3ccc(Br)cc3)csc2=NC(=O)c2ccccc2F)c1`: 4.73 µM (active); `COc1cc(Cn2nnc3ccccc32)cc(Br)c1O`: “inactive”. Next, `c1ccc(Oc2nc(-c3ccccn3)nc3ccccc23)cc1`: 7.5 µM (active). Turning to `Cc1cccc(CC(=O)N2CCCC(n3cc(-c4nc(-c5ccccc5)no4)nn3)C2)c1` (configuration not stated), the Potency entry was “inactive”.

Turning to `COc1ccc(CN2C(=O)C(C)N(C(=O)c3c(F)cccc3F)c3ccccc32)cc1` (configuration not stated), the Potency is 7.5 µM (active). For `CCOc1cc(CN2CCCC(N3CCN(c4ccc(F)cc4)CC3)C2)ccc1OC` (configuration not stated), the Potency entry was “inactive”. Next, `COc1cccc(CN2C(=O)OC3(CCN(Cc4ccc5c(c4)CCO5)CC3)C2(C)c2cccnc2)c1` (configuration not stated): 4.73 µM (active); `COc1ccc(CNC(=O)C2=C(C)C(=O)OC23CCC(C)CC3)cc1` (configuration not stated): “inactive”. For `O=C(C1CC1)N1CCC(c2nc(C3CCOCC3)no2)CC1`, the Potency entry was “inactive”. As for `CCOc1ccccc1Nc1nc2ccccc2nc1NS(=O)(=O)c1ccc(Cl)cc1`, the Potency entry is “inactive”. Next, `CCOC(=O)C1CCN(C(=O)c2c(C)oc3c2C(=O)c2ccccc2C3=O)CC1`: 0.531 µM (active). Consider `CN1C(=O)[C@H]2CN(Cc3ccc(C#N)cc3)C[C@H]2C1=O`, for which the Potency result is “inactive”.

Turning to `COc1cc(NC(=O)CSc2nc3nc(C)c(Cc4ccc(C)cc4)c(C)n3n2)cc(OC)c1`, the Potency entry was “inactive”. Next, `CCCCNc1nc2sc3c(c2c(=O)n1-c1cccc(Cl)c1)CCN(C)C3`: 9.44 µM (active). Next, `COc1ccc(CNC(=O)CC[C@@H]2CNC(=O)[C@@H]3C[C@H](NCc4ccccc4)CN23)cc1`: “inactive”. With `CC(C)Oc1ccc2c(c1)OC(c1ccccc1)(C(F)(F)F)NC2=O` (configuration not stated), the Potency is 2.66 µM (active). Next, `CCOc1ccc2c(c1)OC(c1ccc(C)cc1)(C(F)(F)F)NC2=O` (configuration not stated): 2.66 µM (active); `O=C(CN1CCN(S(=O)(=O)N2CCCC2)CC1)NCc1ccccc1F`: “inactive”; `Cc1nn2c(c1-c1ccccc1Oc1ccccc1)N(C(=O)Cc1cccc(F)c1)CCC2`: “inactive”.

Consider `COC(=O)CSc1nc2c(c(-c3ccco3)c1C#N)CCCC2`, for which the Potency result was “inactive”. Next, `CCCc1nc2ccc(NC(=O)c3cccs3)cc2c(=O)n1Cc1ccc(Cl)cc1`: 8.41 µM (active); `Cc1noc(C)c1CSc1nc2sc3c(c2c(=O)n1C)CCCC3`: 8.41 µM (active).

For `CCN1CCN(c2nc3c(s2)CN(C(=O)Cc2cccnc2)CC3)CC1`, the Potency entry is “inactive”. In the case of `CCc1cccc(C)c1Nc1c(-c2cccc(O)c2)nc2sccn12`, the Potency result was “inactive”. Consider `CN1C(=O)C2(c3ccccc31)N(C)CC(c1ccccc1)C21SC(=S)N(Cc2ccco2)C1=O` (configuration not stated), for which the Potency is 13.3 µM (active). Next, `CCN(CC)CCN1C(=O)c2ccccc2NC1c1ccc(C)cc1` (configuration not stated): 2.99 µM (active); `CCOc1ccc(C(C)NC(=S)NC2CCCCC2)cc1OCC` (configuration not stated): 0.211 µM (active). For the compound `Oc1ccc(Br)cc1Cn1nnc2ccccc21`, the Potency result was “inactive”. Regarding `Cc1cc(C)c(S(=O)(=O)n2ccc(-c3ccc(OCCN(C)c4ccccn4)cc3)n2)c(C)c1`, the Potency is 7.5 µM (active). For `CCCCOc1ccc(NC2=NC3(CCCCC3)N=C(N)N2)cc1`, the Potency was 8.41 µM (active). Take `C[C@]1(CO)[C@H]2Cc3sc(NC(=O)c4cccc(F)c4)nc3[C@@H](CC(=O)N3CCOCC3)[C@]2(C)CC[C@H]1O`: the Potency was 8.41 µM (active).

Consider `Cc1ccc(OCC(=O)Nc2ccccc2C(=O)OCc2cc(=O)n3ccsc3n2)cc1`, for which the Potency result is “inactive”. `CC(C)(C)Nc1nc(NC(C)(C)C)nc(-n2ccnc2)n1`: the Potency is 4.73 µM (active). With `Cc1cccc(NC(=O)Cn2c(C)c(C#N)c3ccccc32)c1C`, the Potency is 5.96 µM (active).

As for `NNC(=O)CN1C(=O)Nc2ccc(Cl)cc2C1c1ccccc1` (configuration not stated), the Potency entry was “inactive”. Regarding `COc1cccc(CNc2ccc3c(c2)nc(C)n3C)c1OC`, the Potency result is “inactive”. Next, `O=C(Cc1ccc(NC(=O)N2CCSc3ncccc32)cc1)NCCc1ccccc1`: “inactive”; `COc1ccc(NC(=O)c2cccc3c2CCN3C(=O)Nc2ccc(F)cc2)c(C)c1`: “inactive”; `COc1ccc(CCn2c(=N)c(C(=O)NC3CCCC3)cc3c(=O)n4cccc(C)c4nc32)cc1`: 0.75 µM (active).

`O=C(Nc1ccc(-c2nc3cc(NC(=O)c4ccccc4F)ccc3o2)cc1)c1ccccc1F`: the Potency entry was “inactive”. Regarding `Cc1ncc(CN2CCC(C(=O)Nc3ccc(-n4cccn4)cc3)CC2)s1`, the Potency was 4.73 µM (active). Next, `N=c1ccn(CC(=O)c2ccc(-c3ccccc3)cc2)cc1`: 0.944 µM (active); `CN(C)c1nc2c(c(=O)[nH]1)CCN(Cc1ccc(F)cc1Cl)CC2`: 10.6 µM (active). Next, `CCN1c2cc(C(=O)Nc3cccc(Cl)c3)ccc2C(=O)N2CCCCC21` (configuration not stated): “inactive”; `COc1ccccc1NC(=O)CN1CCN(C2c3ccccc3-c3ccccc32)CC1`: 15 µM (active).

`CSc1nnc2c3c4c(sc3c(=O)n(-c3ccccc3)n12)CC(C)(C)OC4`: the Potency result was “inactive”.
